aSyn yeast inh – rescues yeast growth from alpha-synuclein toxicity | AID 652106 | actives 0.14% (n = 370,000) | Potency, µM (highest dose often 46.1 µM), inactives show at the top dose growth rescue (activation), hits mostly activators | Yeast expressing alpha-synuclein, growth rescue, BacTiter-Glo, 24 h; further: % of control where 0% means no effect; nearly all actives have a fitted effect of over 65% in size
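Rescue of yeast growth: cells expressing toxic alpha-synuclein, induced in galactose at OD600 0.02, incubated with compound 24 h at 30 C. ATP luminescence quantified growth; inhibitors of toxicity appear as activators.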
Glioma ERSR ind – induces the endoplasmic reticulum stress response in human glioma cells. U87-MG GRP78 promoter luciferase reporter, 16 h. Potency, µM, without a hit: at the top dose activation, usual class: activators. actives 0.02% (n = 420,000). AID 602332; further: series mostly up to about 76 µM; % of control where 0% means no effect; nearly all actives have a fitted effect of over 35% in size
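Stably transfected U87-MG human glioma cells carrying a GRP78-based luminescent sensor were seeded at 1000 cells/well, pin-dosed with compounds and incubated 16 h. Luciferase reagent was then added, and end-point luminescence was read after 10 min at room temperature.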
Abeta rescue – A-beta toxicity reversal in yeast | yeast expressing A-beta42, growth rescue, OD600, 48 h; response scale: 0% DMSO, 100% iron-clioquinol control | Potency, µM (doses to about 46.1 µM), most hits filed as activators | actives 0.063% (n = 410,000) | AID 1347071; further: nearly all actives have a fitted effect of over 55% in size
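Yeast growth medium received pinned compounds, then yeast cells expressing toxic A-beta were added; plates incubated at 30 C for 48 hr. Growth read as absorbance at 600 nm, normalized to DMSO and equimolar FeCl3 plus clioquinol controls.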
FUS suppressor – suppressors of FUS proteinopathy in yeast | S. cerevisiae FUS-expressing, growth rescue, OD600, 24 h | Potency, µM (highest dose often 76.6 µM), actives largely listed as activators | actives 0.24% (n = 390,000) | AID 1347120;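 further: plate controls were DMSO vehicle for no effect and reference control for full effect; nearly all actives have a fitted effect of over 55% in size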
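Toxicity suppression screen in FUS-yeast. Cells induced with 2% galactose, starting OD 0.005, treated 24hr at 30C with compounds at multiple final concentrations; growth by OD600.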
MBNL1 CUG block – blocks human MBNL1 binding to CUG repeat RNA; Q9NR56; TR-FRET MBNL1-His/biotin-(CUG)12 binding, 665/545 ratio; Potency, µM (top dose mostly 57.5 µM), without a hit: top-dose activity change, negative = inhibition, most hits filed as inhibitors; actives 0.036% (n = 280,000); AID 2675; active means well fitted inhibition curve with a large enough effect in the signal ratio, with a control signal flat, not every such curve was filed as active; inconclusive means small, poorly fitted or top-dose-only effect, or effect the other way, or a change in a side signal; inactive means no such curve, though single readings can be large or run the other way; the % refers to the signal ratio; further: on the % scale 0 is the no-effect control and ±100 the full control effect
Target sequence (Q9NR56 whole entry, looked up): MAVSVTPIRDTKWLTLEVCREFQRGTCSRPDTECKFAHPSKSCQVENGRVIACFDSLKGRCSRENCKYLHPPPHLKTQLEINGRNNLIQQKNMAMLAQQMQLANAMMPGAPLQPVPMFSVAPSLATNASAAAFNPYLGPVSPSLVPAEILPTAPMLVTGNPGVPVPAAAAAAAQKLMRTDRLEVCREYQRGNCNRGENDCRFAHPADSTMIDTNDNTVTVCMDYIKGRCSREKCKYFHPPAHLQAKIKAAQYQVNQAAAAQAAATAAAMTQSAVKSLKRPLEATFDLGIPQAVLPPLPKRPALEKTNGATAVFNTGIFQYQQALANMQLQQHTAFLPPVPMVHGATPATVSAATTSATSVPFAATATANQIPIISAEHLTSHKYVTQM
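TR-FRET readout: Ex 340 nm, 665/545 nm emission ratio, normalized to buffer-only (basal) and MBNL1-(CUG)12 controls. Complex of MBNL1-His with Biotin-(CUG)12, compounds 92 nM–58 uM, incubated 60 min at room temperature.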
TDP43 rescue – TDP-43 toxicity inhibition in yeast | actives 1.8% (n = 410,000) | TDP-43 expressing yeast growth rescue, BacTiter-Glo, 24 h | Potency, µM (highest dose often 46.1 µM), for the others: top-dose growth rescue (activation), usual class: activators; further: % of control where 0% means no effect; nearly all actives have a fitted effect of over 50% in size
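Yeast expressing TDP-43 (pregrown in raffinose, seeded at OD600=0.02 in galactose medium) exposed to compounds 24 hr at 30 deg C. Growth read by BacTiter-Glo luminescence; rescue of toxicity appears as increased signal.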
* marks the source's active call; other numbers are inactive results; i = inactive; ? = inconclusive; nt = not tested or not shown; [ ] = another dose, or the depositor's remark. Shown are actives, neighbours in structure and some others; about 2% of the full set was active somewhere. Unless noted, the call rests on the fitted dose curve; in most records, active means well fitted curve in the direction sought with a large enough effect; inconclusive means small, poorly fitted or top-dose-only effect, or another doubt; inactive means no such curve, though single readings can be large; an effect the other way counts as inactive or inconclusive. Potency means the concentration at half of the fitted maximal effect.

SMILES	aSyn yeast inh	Glioma ERSR ind	Abeta rescue	FUS suppressor	MBNL1 CUG block	TDP43 rescue
O=c1[nH]cnc2[nH]cc(CN3CCCCC3)c12	nt	-3%	nt	nt	nt	nt
O=C1C=CC2C3C(=O)N(c4ccccc4)C(=O)C3C1N2Cc1ccccc1 (centres undefined)	8%	-14%	i	nt	nt	13µM*
Cc1nc2cc(OC(=O)N(C)Cc3cccc(-c4ccncc4)c3)ccc2s1	2%	nt	i	i	nt	10µM*
COc1cc2nc(N(C)C)c(CNCCc3c[nH]c4ccccc34)cc2c(OC)c1OC	nt	-3%	nt	nt	nt	nt
CC(C)[C@@]1(NC(=O)[C@H]2C[C@H]3c4cccc5[nH]cc(c45)C[C@@H]3N(C)C2)O[C@]2(O)[C@H]3CCCN3C(=O)CN2C1=O (tested in a mixture with another compound)	nt	-5%	nt	nt	nt	nt
CCOc1ccc(N2C(=O)/C(=C/c3ccc(C)o3)C(=O)NC2=S)cc1	-1%	-2%	i	i	6%	-16%
O=C1/C(=C/c2cccc([N+](=O)[O-])c2)N2CCC1CC2	6%	-2%	i	i	8%	-11%
O=S(=O)(c1ccc(Cl)cc1)N1CCC(n2cnc3cc(C(F)(F)F)ccc32)CC1	?	-3%	i	nt	nt	32µM*
CCC1CC2CC3c4[nH]c5ccc(OC)cc5c4CCN(C2)C13 (centres undefined)	nt	-5%	nt	nt	nt	nt
O=C(Oc1ccc(Cl)cc1)N1CCOCC1	5%	-1%	i	i	-17%	20µM*
[Hg+][c]1ccccc1	-79%	-12%	nt	nt	nt	nt
CC1=CC(=O)OC2CC3OC4C[C@@H](C)C5OC6CC7O[C@]8(C)C/C=C\C9OC%10CC%11OC(CC(C)C%12OCCO%12)CC(O)[C@]%11(C)OC%10CC9OC8C[C@]7(C)O[C@]6(C)CCC5OC4C[C@]3(C)OC12 (some centres undefined)	-9%	-1%	i	10µM*	nt	8%
Cc1ccc2c(C)c3ccc4ccccc4c3c[n+]2c1	?	2%	i	nt	nt	2.5µM*
O=C1/C(=C/c2cc([N+](=O)[O-])ccc2Cl)N2CCC1CC2	4%	1%	i	i	35%	18µM*
CC(=O)Nc1ccc(OC(=O)N2CCN(/[N+]([O-])=N/Oc3ccc([N+](=O)[O-])cc3[N+](=O)[O-])CC2)cc1	-29%	-11%	nt	nt	nt	nt
Cc1ccc(C(=O)Cn2c(-c3ccccc3)noc2=O)cc1	10%	-3%	i	i	7%	?
C[C@]12CCC3[C@@H](CC[C@@H]4C[C@H](O)CC[C@]34C)[C@@H]1CCC2=O (some centres undefined)	3%	0%	i	i	nt	?
O[N+]1=CC=CCC1=S.On1ccccc1=S.[Zn]	nt	-12%	nt	nt	nt	nt
O=C1C=CC(=O)C(Cl)=C1	nt	-7%	nt	nt	nt	nt
CC1=C2CCC3C4CCC(=O)[C@@]4(C)CCC3[C@]2(C)CCC1=O (some centres undefined)	nt	-6%	nt	nt	nt	nt
O=c1[nH]c2ccccc2n1C1CCN(C(c2ccccc2OC(F)(F)F)c2nnnn2Cc2ccccc2)CC1 (centres undefined)	2%	-5%	i	20µM*	nt	25%
COc1ccc(N2C(=O)/C(=C/c3ccc(C)o3)C(=O)NC2=S)cc1	5%	2%	i	i	9%	7.1µM*
C[C@H]1O[C@@H](O[C@H]2[C@@H](O)C[C@@H](O[C@H]3[C@@H](O)C[C@H](O[C@H]4CC[C@@]5(C)[C@H](CC[C@@H]6[C@@H]5CC[C@]5(C)[C@@H](C7=CC(=O)OC7)CC[C@]65O)C4)O[C@@H]3C)O[C@@H]2C)C[C@H](O)[C@@H]1O	2%	-8%	nt	nt	nt	nt
COC(=O)C1=C(c2cc3ccccc3s2)C[C@@H]2CC[C@H]1N2C(=O)NCc1ccccc1	2%	-4%	i	i	nt	?
O=C(C(=O)N1CC=C(c2ccccc2)CC1)c1c[nH]c2ccccc12	?	-2%	i	i	-11%	16µM*
SMILES	aSyn yeast inh	Glioma ERSR ind	Abeta rescue	FUS suppressor	MBNL1 CUG block	TDP43 rescue
Oc1ccc2c3c1O[C@H]1[C@@H](O)C=CC4[C@@H](C2)NCC[C@@]341 (some centres undefined)	nt	-2%	nt	nt	nt	nt
CC1(C(=O)O)CC12c1ccccc1-c1ccccc12 (centres undefined)	-20%	-7%	i	nt	nt	3.2µM*
CCOC(=O)c1ccc(N2C(=O)CC(N3CCC(O)(c4ccc(Cl)cc4)CC3)C2=O)cc1 (centres undefined)	15%	-7%	i	i	-4%	5.6µM*
O=c1[nH]c2ccccc2n1C1CCN(C(c2cccs2)c2nnnn2Cc2ccccc2)CC1 (centres undefined)	5%	4%	i	?	nt	21%
COc1cccc([C@@]2(O)CCCCC2CN(C)C)c1 (some centres undefined)	nt	-8%	nt	nt	nt	nt
COc1cccc(-n2cnc3scc(-c4cccs4)c3c2=O)c1	9%	-3%	i	i	13%	18µM*
COc1cccc(C2CC3C(=O)C=CC2N3Cc2ccccc2)c1 (centres undefined)	19%	-5%	i	i	-13%	-13%
CN1C[C@H](CNC(=O)OCc2ccccc2)C[C@H]2c3cccc4c3c(cn4C)C[C@@H]21	nt	-5%	nt	nt	nt	nt
COc1ccccc1NC(=O)CCn1cnc2onc(-c3ccc(F)cc3)c2c1=O	nt	-3%	i	?	nt	?
C[C@]12CC[C@H](O)C[C@@H]1CC[C@@H]1[C@@H]2CC[C@]2(C)C(=O)CC[C@@H]12	?	-5%	i	i	-3%	14µM*
C#C[C@]1(OC(=O)CCCCCC)CC[C@H]2C3CCC4=CC(=O)CC[C@@H]4[C@H]3CC[C@@]21C (some centres undefined)	nt	-4%	nt	nt	nt	nt
Cn1c(O)c(C2=NNC(c3ccc(Cl)cc3)C2)c(=O)n(C)c1=O (centres undefined)	-12%	-5%	14µM*	i	nt	?
C[C@H]1[C@@H]2Cc3ccc(O)cc3[C@]1(C)CCN2C	nt	-3%	nt	nt	nt	nt
Nc1ccc2c3c(cccc13)-c1ccccc1-2	-13%	4%	i	i	nt	11µM*
O=c1[nH]c(=O)n(CCC2=CCCCC2)c(O)c1C=NCCCn1ccnc1	-5%	-1%	i	13µM*	-4%	-14%
COC(=O)c1ccc(NC2=C(Cl)C(=O)OC2OC(=O)c2ccccc2)cc1 (centres undefined)	3%	-4%	i	i	1%	22µM*

Source: PubChem
